Experiment [1] is described as follows: qHTS assay for small molecule agonists of the p53 signaling pathway (AID 651631; calls by dose curve; also: nearly all actives have a fitted effect of over 15% in size; also: potency is read from the fitted curve at half-maximal effect). In short, it runs like this:
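HCT-116 cells carrying a beta-lactamase reporter under p53 response elements were dosed with compound for 16 h at 37 °C. LiveBLAzer B/G FRET substrate was then added for 2 h at room temperature, and fluorescence intensity was read to detect pathway agonism.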
For orientation: qHTS replaces the single test concentration by a dilution series.

Experiment [2] is described as follows: qHTS assay for small molecules that induce genotoxicity in human embryonic kidney cells expressing luciferase-tagged ATAD5 (AID 651632). Also: nearly all actives have a fitted effect of over 15% in size. In a few lines:
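Luminescence read-out: after 16 hr compound exposure at 37C, ATAD5-luciferase HEK293T cells received Amplite, 30 min RT, then CCD imaging. A rise in signal marks genotoxic stress.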

Experiment [3] can be described thus: qHTS assay for small molecule agonists of the p53 signaling pathway - cell viability (AID 651633; calls by dose curve; also: nearly all actives have a fitted effect of over 30% in size; also: potency is read from the fitted curve at half-maximal effect). In short, it runs like this:
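p53RE-bla cells, seeded at 4,000 per well and rested 5 h at 37 C/5% CO2, received compounds in DMSO for 16 h at 37 C. CellTiter-Glo was then added, and luminescence was read after 30 min at room temperature to gauge cytotoxicity.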

Experiment [4] in a line: qHTS assay for small molecules that induce genotoxicity in human embryonic kidney cells expressing luciferase-tagged ATAD5 - cell viability (AID 651634; calls by dose curve; also: nearly all actives have a fitted effect of over 25% in size; also: potency is read from the fitted curve at half-maximal effect). In short, it runs like this: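 HEK293T ATAD5-luc cells, 2,000/well; compound 15.5 hr, 37C/5% CO2; CellTiter-Fluor 30 min, 37C; fluorescence read.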
Experiment [5] in a line: qHTS assay for small molecule disruptors of the mitochondrial membrane potential - cell viability (AID 720634; calls by dose curve; also: nearly all actives have a fitted effect of over 20% in size; also: potency is read from the fitted curve at half-maximal effect). In a few lines: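 Luminescence from CellTiter-Glo (ATP content) gave viability in HepG2 cells, read in the same wells as the MMP dye assay after 1 hr compound exposure at 37 C.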
A short description of experiment [6]: qHTS assay for small molecule disruptors of the mitochondrial membrane potential (AID 720635). Also: potency is read from the fitted curve at half-maximal effect. In short, it runs like this:
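HepG2 cells (2,000/well) attached overnight at 37C, then took compound for 1 hr at 37C, 5% CO2. Mito-MPS dye was added for 30 min; fluorescence was read at 490/535 nm (monomers) and 540/590 nm (aggregates).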

The nature of experiment [7]: qHTS assay to test for compound auto fluorescence at 590 nm (red) in HepG2 cells (AID 720674). In a few lines:
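Rose Bengal sodium served as the red fluorophore standard. HepG2 monolayers (overnight attachment, MEM with 10% FBS) were exposed to test compounds for 1 hr at 37 C and read at Ex 540/Em 590 nm.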

A short description of experiment [8]: qHTS assay to test for compound auto fluorescence at 535 nm (green) in HepG2 cells (AID 720675).
The nature of experiment [9]: qHTS assay to test for compound auto fluorescence at 460 nm (blue) in HEK293 cells (AID 720678). In short, it runs like this:
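Blue-channel (Ex/Em 405/460 nm) intensity measured in HEK293 cultures after overnight compound exposure at 37C; signal expressed relative to triamterene. Cells plated 2,000 per well in 10% dialyzed FBS medium and allowed 4-5 hr to attach.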

A short description of experiment [10]: qHTS assay to test for compound auto fluorescence at 590 nm (red) in HEK293 cells (AID 720679). In short, it runs like this:
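Red-channel autofluorescence (Ex/Em 540/590 nm; Rose Bengal sodium reference) was measured after overnight 37C, 5% CO2 exposure of attached HEK293 cells, 2,000 per well in medium with 10% dialyzed FBS.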

Several values for one entry are separate records, joined by “and”; a condition that tells them apart may be missing. Identical values can stand only once. Inconclusive results are not listed. A structure can be active in one record and inactive in another. Activity calls are given as the source filed them. Unless noted, calls follow the shape of the dose curve; as a rule, active = well fitted curve in the direction sought with a large enough effect in the repeat runs; inconclusive = weak or mixed curves; inactive = no such curve, though single readings can be large; an effect the other way counts as inactive or inconclusive.

Take `NS(=O)(=O)c1cc2c(cc1Cl)NC=NS2(=O)=O`: the Potency result in [1], in experiment [2], in [3], in experiment [4], in experiment [5] and in experiment [6] was “inactive” each time. In addition, in [9], the Potency entry was “inactive”. In addition, the result in experiment [7], in experiment [8] and in experiment [10] was inactive.
As for `CCOC(=O)[C@H](CCc1ccccc1)N[C@@H](C)C(=O)N1Cc2ccccc2C[C@H]1C(=O)O`, the Potency result in [1], in [2], in [3], in experiment [4], in experiment [5] and in experiment [6] was “inactive” in each case. Moreover, the Potency entry in experiment [9] is “inactive”. The compound was called inactive in experiment [7], in experiment [8] and in [10].
As for `C=C(C)C(=O)OCCCCCC`, the Potency result in [1], in experiment [2], in [3], in experiment [4], in experiment [5] and in experiment [9] was “inactive” each time. The compound was called inactive in experiment [7], in [8] and in experiment [10].
As to `O=[N+]([O-])C(CO)(CO)CO`, the Potency entry in experiment [1], in experiment [2], in experiment [3], in experiment [4] and in experiment [9] was “inactive” throughout. Further, the outcome in experiment [7], in [8] and in experiment [10] was inactive.
Consider `CC1=C(CC(=O)O)c2cc(F)ccc2/C1=C\c1ccc(S(C)=O)cc1` (centres undefined), for which the Potency entry in [1], in [2], in [3], in [4], in experiment [5] and in [9] was “inactive” throughout. Also, the outcome in experiment [7] and in [8] was inactive.
With `COCC(=O)O`, the Potency entry in experiment [1], in experiment [2], in experiment [3], in experiment [4], in experiment [5] and in [6] was “inactive” each time. Also, the Potency entry in experiment [9] is “inactive”. The outcome in experiment [7], in experiment [8] and in [10] was inactive.
For the compound `O=C(c1ccc(O)cc1)c1ccc(O)cc1O`, the Potency in [1] is 27.6 µM (active); in experiment [5] it was 55 µM (active); in experiment [6] it was 19.5 µM (active) and 54.5 µM (active). The Potency result in experiment [2], in experiment [3], in experiment [4] and in experiment [9] was “inactive” each time. In addition, the compound was called inactive in experiment [7], in experiment [8] and in [10].
Regarding `CCCCC(CC)COC(=O)CCCCCCCC(=O)OCC(CC)CCCC` (centres undefined), the Potency result in experiment [1], in [2], in experiment [3], in experiment [4], in experiment [5] and in [9] was “inactive” each time. In addition, the outcome in experiment [7], in experiment [8] and in experiment [10] was inactive.
`CCCCC(CC)COC(=O)/C=C\C(=O)OCC(CC)CCCC` (centres undefined): the Potency entry in [1], in experiment [2], in experiment [3], in [4], in experiment [5] and in experiment [6] was “inactive” in each case. Moreover, the Potency entry in experiment [9] is “inactive”. Moreover, the call in experiment [7], in experiment [8] and in experiment [10] was inactive.
With `OCC1CCCO1` (centres undefined), the Potency entry in experiment [1], in [2], in [3], in experiment [4], in experiment [5] and in [6] was “inactive” in each case. In addition, the Potency entry in [9] is “inactive”. Also, the call in experiment [7], in experiment [8] and in experiment [10] was inactive.
As to `CCC(=O)O`, the Potency result in experiment [1], in experiment [2], in experiment [3], in experiment [4] and in experiment [9] was “inactive” in each case. Further, the compound was classed as inactive in experiment [7] and in experiment [8].
With `CCCCC/C=C\C/C=C\CCCCCCCC(=O)OC`, the Potency entry in experiment [1], in experiment [2], in experiment [3], in experiment [4], in experiment [5] and in experiment [9] was “inactive” each time. For the same compound, the call in experiment [7], in [8] and in experiment [10] was inactive.
As for `CC#C[C@]1(O)CC[C@H]2[C@@H]3CCC4=CC(=O)CCC4=C3[C@@H](c3ccc(N(C)C)cc3)C[C@@]21C`, the Potency in experiment [1] was 21.1 µM (active) and 61.1 µM (active); in experiment [3], 9.44 µM (active); in [6], 10.6 µM (active). In addition, the Potency result in experiment [2], in experiment [5] and in [9] was “inactive” each time. In addition, the outcome in experiment [7] and in experiment [8] was inactive.
As for `CC1(C)CC(N=C=O)CC(C)(CN=C=O)C1` (centres undefined), the Potency result in experiment [1], in [2], in experiment [3], in [4], in [5] and in experiment [9] was “inactive” throughout. Also, the result in experiment [7], in [8] and in experiment [10] was inactive.
`CCCCCCCCCCCCN`: the Potency entry in experiment [1], in experiment [2], in experiment [5] and in experiment [9] was “inactive” each time. In [3], the Potency result is “inactive and 27.3 µM (active)”. The compound was called inactive in experiment [7], in experiment [8] and in experiment [10].
On to `c1ccc2ccccc2c1`, for which the Potency result in experiment [1], in [2], in [3], in experiment [4], in experiment [5] and in experiment [6] was “inactive” throughout. In addition, the Potency result in experiment [9] is “inactive”. Besides, the compound was called inactive in experiment [7], in experiment [8] and in [10].
With `O=S(=O)(O)c1cc(S(=O)(=O)O)c2c(N=Nc3ccccc3)c(O)ccc2c1`, the Potency entry in [1], in experiment [2], in [3], in [5] and in [9] was “inactive” in each case. Also, the Potency in [4] is 48.8 µM (active) and 61.1 µM (active). Moreover, the compound was called inactive in experiment [7], in experiment [8] and in [10].

Source of the values: PubChem BioAssay (Tox21).
